From PubChem BioAssay
The list is not random: actives were taken first. Their share in the collection is about 32%.
CYP2C9 inhib: blockers of cytochrome P450 2C9 activity – biochemical, luminescence, ADME assay, primary screen; P11712; CYP2C9 Supersomes, luciferin-H conversion; inhibition, % at 5 µM; hit rate 20% among 96,000; AID 777, 2007;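 active means blocking of liver enzyme CYP2C9 beyond about 50% at 5 µM, limit read from the data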
CYP2C19 inh: blockers of cytochrome P450 2C19 activity – biochemical, luminescence, ADME assay, primary screen; inhibition, % at 5 µM; AID 778, 2007; hit rate 21% among 96,000; P33261; CYP2C19 Supersomes, luciferin-H EGE luminescence, 30 min;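 active means CYP2C19 inhibition above a set limit at 5 µM in the primary screen, cut at about 50% in these data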
Target sequence (P33261 whole entry, looked up): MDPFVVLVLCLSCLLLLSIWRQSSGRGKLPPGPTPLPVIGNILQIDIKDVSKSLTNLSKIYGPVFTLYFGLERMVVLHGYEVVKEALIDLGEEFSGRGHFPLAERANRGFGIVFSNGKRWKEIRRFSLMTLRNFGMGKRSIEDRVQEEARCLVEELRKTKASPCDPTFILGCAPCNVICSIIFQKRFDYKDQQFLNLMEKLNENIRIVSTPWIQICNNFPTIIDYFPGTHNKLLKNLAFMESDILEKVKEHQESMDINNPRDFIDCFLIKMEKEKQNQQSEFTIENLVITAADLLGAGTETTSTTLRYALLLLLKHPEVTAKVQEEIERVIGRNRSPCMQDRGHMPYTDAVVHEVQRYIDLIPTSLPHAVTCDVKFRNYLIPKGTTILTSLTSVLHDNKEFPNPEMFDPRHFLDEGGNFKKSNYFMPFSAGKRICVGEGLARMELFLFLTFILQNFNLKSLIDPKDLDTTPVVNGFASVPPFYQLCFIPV
PostGolgi ctrl: growth inhibition of yeast control strain, primary screen, counter-screen for post-Golgi transport modulator project; efflux-deficient yeast background strain, growth absorbance A615, 16 h; inhibition, % at 10 µM; hit rate 5% among 98,000
CYP2C19 act: human CYP2C19 activators, primary screen, biochemical, luminescence | Cytochrome P450 2C19 (Homo sapiens), P33261 | recombinant CYP2C19, luciferin-H EGE luminescence; active compounds read high; 0 = fully inhibited enzyme, 1 = untreated enzyme | activation factor at 5 µM | 96,000 tested, under 10 active | AID 1025, 2008;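 active means activation factor of at least 2 at 5 µM in the primary screen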
PostGolgi yeast: phenotypic screen on post-Golgi transport, primary screen; inhibition, % at 10 µM; hit rate 0.9% among 98,000; post-Golgi transport phenotypic cell assay;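 further: yeast cells grown in 1536-well plates; yeast grown about 18 h at 30C before absorbance read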
CYP2C9 act: human CYP2C9 activators, primary screen, biochemical, luminescence; activation factor at 5 µM; hit rate 1.4% among 96,000; Cytochrome P450 2C9 (Homo sapiens), P11712; recombinant CYP2C9, luciferin-H conversion; active compounds read high; factor 1 = untreated enzyme, 0 = blocked;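 active means activation factor of 2 or more for CYP2C9 at a 5 µM dose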
Hits are given with their value; 0 = inactive; - = no result shown. Unless noted, no stated cut-off is given here; in the data, active means inhibition above about 30%; inactive means the rest.

SMILES	CYP2C9 inhib	CYP2C19 inh	PostGolgi ctrl	CYP2C19 act	PostGolgi yeast	CYP2C9 act
Cc1nc(-c2ccccc2)sc1C(=O)CSc1ccc(F)cc1	86.5	64.2	0	0	0	0
CC(=O)c1ccc(N2CCN(C(=O)CCS(=O)(=O)c3ccc(C)cc3)CC2)cc1	0	0	0	0	0	0
CCN(CC)C(=O)Cn1nc(-c2ccccc2O)nc1SCC(=O)Nc1ccc(OC)cc1	69	0	0	0	0	0
O=C(Nc1ccc(Cl)cc1)[C@@H]1[C@@H]2C(=O)N(c3ccc(Cl)cc3)C(=O)[C@@H]2[C@H]2C=CC=NN21	59	0	0	0	0	0
CCCCc1cc(=O)oc2cc(C)c(CN3CCCC3)c(O)c12	58	0	0	0	0	0
COC(=O)c1ccccc1NC(=O)NCc1ccccn1	0	0	0	0	0	0
CC1CN(C(=O)c2cccs2)CCN1C(=O)c1cccs1 (centres undefined)	89	96	0	0	0	0
Cc1ccc(Sc2nc(C)cc(C)c2S(C)(=O)=O)cc1	64	0	0	0	0	0
COc1ccccc1C1(CC(=O)Nc2nccs2)CCOC(C(C)C)C1 (centres undefined)	67	92	0	0	0	0
O=c1oc2ccccc2c2c1C(c1ccc(Cl)cc1)Nc1ccc3ccccc3c1-2 (centres undefined)	0	0	0	0	0	0
COC(=O)c1cc(NC(=O)C2CC=CCC2C(=O)O)cc(C(=O)OC)c1 (centres undefined)	0	0	0	0	0	0
COC(=O)c1sc2nc(CSc3nc4ccc(C)cc4[nH]3)[nH]c(=O)c2c1C	0	0	0	0	0	0
O=C(NCCNC(=O)C(F)(F)F)c1ccncc1	0	0	-	0	-	0
O=C(c1cccc(F)c1)N1CCCC(C(=O)N2CCCC2)C1 (centres undefined)	0	0	0	0	0	0
COc1ccc(CNC(=O)C2CSC(=O)C2)cc1 (centres undefined)	0	0	-	0	-	0
CSc1ccccc1NC(=O)COc1ccccc1Cl	59	77	0	0	0	0
COc1ccc(N(CC(=O)NCc2ccccc2)S(=O)(=O)c2c(C)noc2C)cc1	0	91	0	0	0	0
Cc1ccc([N+](=O)[O-])cc1N/C=C1\CCc2ccccc2C1=O	0	0	0	0	0	0
COc1cc(CNC2CCCC2)cc(Cl)c1OCc1ccc(F)cc1	0	95	44	0	0	0
Clc1ccc2[nH]c3c(NCCN4CCOCC4)ncnc3c2c1	0	0	30.4	0	0	0
CCOC(=O)C(C)c1n[nH]c(=O)c2ccccc12 (centres undefined)	0	0	0	0	0	0
CCn1cc(C(=O)OCC(=O)Nc2ccc(S(=O)(=O)N3CCCC3)cc2)c(=O)c2ccc(C)nc21	68	0	0	0	0	0
Cc1cc(NC(=O)c2ccccc2Cl)no1	0	0	0	0	0	0
COc1ccnc(N=CNOCc2ccc(F)cc2Cl)c1C#N	0	0	0	0	0	0
CN1CCC(N2CCCC(C(=O)O)C2)CC1 (centres undefined)	0	0	0	0	0	0
SMILES	CYP2C9 inhib	CYP2C19 inh	PostGolgi ctrl	CYP2C19 act	PostGolgi yeast	CYP2C9 act
CCn1nnc(C(=O)O)c1C(=O)O	0	0	0	0	0	0
CC(O)c1nc2ccc(Cc3ccc4nc(C(C)O)[nH]c4c3)cc2[nH]1 (centres undefined)	0	0	0	0	0	0
O=C(CSCc1c(Cl)cccc1Cl)Nc1nccs1	75.3	0	0	0	0	0
CSc1nnc2n(Cc3ccccc3)c(=O)c3c4c(sc3n12)COC(C(C)C)C4 (centres undefined)	0	0	0	0	0	0
CCCCOC(=O)C1=C(C)NC2=C(C(=O)CCC2)C1c1cc(OC)ccc1OC (centres undefined)	84.7	62.7	0	0	0	0
COc1cccc(C(=O)N/N=C2/SCC(=O)N2CCc2ccc(OC)c(OC)c2)c1	0	0	0	0	0	0
Cc1nc2sc3c(c2c(=O)[nH]1)CCC3	0	0	0	0	0	0
CCOC(=O)c1c(NC(=O)c2cccs2)sc2c1CC(C)(C)OC2	0	0	0	0	0	0
COc1ccc(C(CC(=O)O)NC(=O)c2cccs2)cc1 (centres undefined)	0	0	0	0	0	0
CCN(CC)S(=O)(=O)c1cccc(-c2nnc(-c3ccc(C)cc3)o2)c1	0	0	0	0	0	0
COC(=O)C(C)Sc1ncnc2c1nnn2-c1ccc(F)cc1 (centres undefined)	0	0	0	0	0	0
N#CC1=C2SCN(c3ccc(F)cc3)CN2C(=O)CC1c1cccc(F)c1 (centres undefined)	0	0	0	0	0	0
Cn1c(C(=O)OCC(=O)NCc2cccs2)cc2sccc21	66	51	0	0	0	0
COc1ccc(N(CC(=O)N2CC=C(c3ccccc3)CC2)S(=O)(=O)c2c(C)noc2C)cc1	0	0	0	0	0	0
Cc1cccc(C2CC(c3ccccc3)Nc3ncnn32)c1 (centres undefined)	61	98	0	0	0	0
Fc1ccc(CNC(=S)Nc2ccc(Cl)cc2)cc1	0	84	0	0	0	0
COc1cc(Cl)c(S(=O)(=O)NCc2cccnc2)cc1Cl	0	85.1	0	0	0	0
CCn1c(NCc2ccc(N(C)C)cc2)nc2ccccc21	0	72	0	0	0	0
Cn1c(=O)oc2cc(S(=O)(=O)N3CCCC(C(=O)N4CCc5ccccc5C4)C3)ccc21 (centres undefined)	0	91	51	0	0	0
CCn1c(Sc2nc(C)nc3scc(-c4cccs4)c23)n[nH]c1=O	58	57	102	0	104	0
Fc1ccc(Nc2nc(Oc3ccccc3F)nc(N3CCCC3)n2)cc1	0	0	0	0	0	0
CCCCN(C(=O)CSc1nnc(Nc2ccc(C)c(C)c2)s1)c1c(N)n(Cc2ccccc2)c(=O)[nH]c1=O	0	0	37.2	0	0	0
Cc1ccc(S(=O)(=O)c2cc(N3CCOCC3)nc(-c3ccccc3)n2)cc1	0	0	0	0	0	0
CCCCN(CC)CCCNC(=O)CC1Oc2ccccc2NC1=O (centres undefined)	0	0	0	0	0	0
CC(C)(C)c1ccc(C2CC2C(=O)N/N=C\c2cc3ccccc3nc2Cl)cc1 (centres undefined)	61.8	0	0	0	0	0
Cc1ncoc1C(=O)Nc1cccc(Cl)c1C	0	0	0	0	0	0
N#Cc1nc(-c2ccc(Cl)cc2)oc1NCCc1ccccn1	0	0	0	0	0	0
COc1ccc(OCCNc2cc(N3CCOCC3)ccc2[N+](=O)[O-])cc1	62.9	0	0	0	0	0
Clc1ccccc1Cn1nnc2c(N3CCCC3)ncnc21	0	99	0	0	0	2.2
CN(C)S(=O)(=O)c1ccc(C(=O)Nc2cccnc2)cc1	0	0	0	0	0	0
